The source of these data is PubChem BioAssay (NCATS).

Molecules are shown by their SMILES. Inconclusive results are not listed. A number with no mark means an inactive call. Active and inactive are the calls of the source. Calls follow the shape of the dose curve; as a rule, active = well fitted curve in either direction with a large enough effect (not every such curve was filed as active); inconclusive = small, poorly fitted or top-dose-only effect, or another doubt; inactive = flat fitted curve, though single readings scatter.
% is scaled to controls: 0 for no effect and ±100 for the full control effect.

In this assay the target is Mitogen-activated protein kinase 10 (Mus musculus) (UniProt Q61831). The assay is described as follows: JNK3 AlphaScreen Assay (AID 530).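 Also: kinase came from lysate of stimulated human HepG2 cells.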 Particulars: JNK3 lysate, c-Jun phosphorylation; series mostly up to 57.1 µM; activity change, negative = inhibition: at the top concentration. The text has this:
NIH Chemical Genomics Center [NCGC]
NIH Molecular Libraries Screening Centers Network [MLSCN]
The c-jun N-terminal kinase (JNK) family are serine/threonine protein kinases that phosphorylate c-jun, a component of the transcription factor […] (AP-1). JNK kinases are members of the mitogen-activated protein kinase family including the extracellular regulated kinases and p38 kinases. Three JNK genes (JNK 1, 2, and 3) have been identified in humans so far. JNK1 and JNK2 have a broad distribution and JNK3 is primarily found in neuronal tissues and cardiac myocytes.
JNK3 has been under consideration as a target for the treatment of neurodegenerative disorders. […] JNK pathway is also involved in pathological process in a mouse model of Parkinson's disease (Xia et al., 2001).
Given these potential tissue distributions and links to neuroprotection, JNK3 inhibitors should provide useful investigational tools to study the role of this kinase in several diseases including, arthritis, stroke, myocardial infarction, ischemic injury and Parkinson's disease.
A homogeneous AlphaScreen is developed to measure the activity of JNK3. AlphaScreen is a two bead-based proximity-dependent chemical energy transfer luminescent assay platform. The phosphorylation of a biotinylated c-jun substrate by JNK3 can be detected with an antibody raised against phosphorylated c-jun. This process brings streptavidin donor beads and Protein-A acceptor beads to within a proximity range of <200 nm, and subsequently lead a chemical luminescent reaction upon exciting donor beads with 680 nm laser excitation light. Inhibition of JNK3 activity by small molecules and subsequent decrease in the antibody binding to biotinylated c-jun could attenuate or abolish this chemical luminescent reaction.
Yang DD, Kuan CY, Whitmarsh AJ, Rincon M, Zheng TS, Davis RJ, Rakic P and Flavell RA (1997) Absence of excitotoxicity-induced apoptosis in the hippocampus of mice lacking the Jnk3 gene. Nature 389:865-870. [PMID: 9349820]
Herdegen T, Claret FX, Kallunki T, Martin-Villalba A, Winter C, Hunter T, and Karin M (1998) Lasting N-terminal phosphorylation of c-Jun and activation of c-Jun N-terminal kinases after neuronal injury. J.Neurosci. 18:5124-5135. [PMID: 9651196]
Xia XG, Harding T, Weller M, Bieneman A, Uney JB and Schulz JB (2001) Gene transfer of the JNK interacting protein-1 protects dopaminergic neurons in the MPTP model of Parkinson's disease. Proc.Natl.Acad.Sci.U.S.A. 98:10433-10438.
NCGC Assay Protocol Summary:
GST-cJun (1-79) (Stratagene, La Jolla CA, #205145) was biotnylated by PerkinElmer (PerkinElmer-BioSignalInc. Montreal, Canada) and was detectable by the streptavidin Donor beads. Anti-(phospho)cJun (Ser73) antibody was from UpState (Charlottesvilles, VA, #06-659). JNK3-containing lysates were generated from HepG2 cells and pre-activated by interleukin1-beta and tumor necrosis factor alpha. All reagents were stored at -20 C before using. Phosphorylated biotinylated-GST-cJun was recognized by Anti-(phospho)cJun (Ser73) antibody and this process brings acceptor and donor beads together. Therefore JNK3 phosphorylation of cJun can be measured by Alpha reading by EnVision (PerkinElmer, Boston, MA).
The composition of kinase buffer was (in mM) 20 tris- HCl (pH 7.6) 10 MgCl2, 1 DTT, and 0.1 Na3VO4 and 0.01% Tween-20. Beads were diluted in detection buffer containing (in mM) 20 tris-HCl (pH 7.7), 20 NaCl and 80 EDTA and 0.3% BSA. The assay was performed at room temperature. All compounds were screened as titrations from 0.6 nM to 46 uM final concentration. The assay was performed in 1536-well format (white solid bottom and untreated) as follows:
Sequence,Parameter,Value,Description
1,Reagent,3 uL,Biotin-GST-cJun, Anti-(phospho)cJun and pre-activated JNK3-containing lysates
2,Compound,23 nL,Final concentration was 0.6nM to 46uM
3,Time,15 minutes,Room Temperature
4,Reagent,1 uL,ATP final concentration 10uM
6,Reagent,0.5 uL,2ng/well bead mixture
[…]
A general note: Alpha assays give light when donor and acceptor beads are brought close together.
Take `O=[N+]([O-])c1ccccc1-c1ccccc1`: the “activity change, negative = inhibition” value is 14%.

Take `Nc1cccc2ccccc12`: the “activity change, negative = inhibition” value is 9.88%.

With `C[N+]1(C)C2CC[C@H]1CC(OC(=O)[C@@H](CO)c1ccccc1)C2` (stereo not given in full), the activity change, negative = inhibition is 2.63% [at 11.4 µM].

For `c1nc(N2CC2)c2cnn([C@@H]3CCCCO3)c2n1`, the activity change, negative = inhibition is 0.68% [at 11.4 µM].

As for `Clc1ccccc1`, the “activity change, negative = inhibition” value is 11.2%.

Take `CC(=O)O/C(=C1/C[C@H]2[C@@H]3CC=C4C[C@@H](OC(C)=O)CC[C@]4(C)[C@@H]3CC[C@]2(C)C1=O)C(F)(F)F`: the activity change, negative = inhibition was -0.565% [at 11.4 µM].

As to `c1ccc(NNc2ccccc2)cc1`, the “activity change, negative = inhibition” value is -14.6%.

Regarding `Cc1ccc(N)cc1N`, the “activity change, negative = inhibition” value was 11.5%.

For the molecule `NCCc1ccc(S(=O)(=O)O)cc1[N+](=O)[O-]`, the activity change, negative = inhibition was 10.9% [at 11.4 µM].

Take `COc1ccc(C=O)cc1`: the “activity change, negative = inhibition” value is -14.3%.

For the molecule `CC(C)C(=O)CP(=O)(O)O`, the activity change, negative = inhibition was 3.33% [at 11.4 µM].

For `O.O.[NH-]C1(C(=O)O)CCCC1.[NH-]C1(C(=O)O)CCCC1.[Ni+2]`, the activity change, negative = inhibition was -2.59% [at 11.4 µM].

Turning to `C[C@@]12CC[C@H]3[C@@H](CC[C@H]4C[C@@H](O)CC[C@]43C)[C@H]1CC[C@@H]2C(=O)C[C@H](O)C(F)(F)F`, the activity change, negative = inhibition was -0.552% [at 11.4 µM].

In the case of `COc1cc(C[C@H](C)N)c(OC)cc1I`, the Potency entry is “inactive”.

As to `CC(C)(C)c1cc(C#N)cc(Br)c1OP(=O)(Oc1c(Br)cc(C#N)cc1C(C)(C)C)c1ccccc1`, the activity change, negative = inhibition is -1.35% [at 11.4 µM].

For the molecule `C[C@@]12CC[C@H](O[C@@H]3O[C@H](CO)[C@@H](O)[C@H](O)[C@@H]3O)C[C@@H]1CC[C@H]1[C@H]2CC[C@@]2(C)[C@@H](C3=CCOC3=O)CC[C@]12O`, the activity change, negative = inhibition was 8.37% [at 11.4 µM].

Turning to `ClC(Cl)(Cl)C(Cl)(Cl)Cl`, the “activity change, negative = inhibition” value was 22.6%.

`CC(C)(Cl)[N+](=O)[O-]`: the “activity change, negative = inhibition” value was -1.72%.

On to `C[C@]1(O)CC[C@H]2[C@@H]3[C@@H](O)CC4=CC(=O)CC[C@@]4(C)[C@H]3CC[C@]21C`, for which the activity change, negative = inhibition is -3.1% [at 11.4 µM].

For `CC(=O)O[C@H]1CC[C@H]2[C@@H]3CCC4=C[C@@H](C5SCCS5)[C@H](OC(C)=O)C[C@]4(C)[C@H]3CC[C@@]12C`, the activity change, negative = inhibition is 5.72% [at 11.4 µM].

With `CSSC`, the “activity change, negative = inhibition” value is 20.6%.

Consider `N[C@@H](Cc1c[nH]c2cc([N+](=O)[O-])ccc12)C(=O)O`, for which the activity change, negative = inhibition is 4.66% [at 11.4 µM].

As for `C=CC=O`, the “activity change, negative = inhibition” value was -15.5%.

Consider `CCc1ccc(CCN2CCCCC2)nc1`, for which the activity change, negative = inhibition is 1.06% [at 11.4 µM].

Turning to `O=C(O)C(Cl)Br` (stereo not given), the “activity change, negative = inhibition” value was 16.3%.

For the molecule `C=CC#N`, the “activity change, negative = inhibition” value was 14.2%.

Regarding `CCCCCc1cc(O)cc(O)c1`, the “activity change, negative = inhibition” value is 3.66%.

Take `Cc1ccc(N=C=O)cc1N=C=O`: the “activity change, negative = inhibition” value is 2.62%.

With `Cc1ncc([N+](=O)[O-])n1CCN=[N+]=[N-]`, the activity change, negative = inhibition was 2.72% [at 11.4 µM].

Turning to `CN(C)C(=O)Cl`, the “activity change, negative = inhibition” value was 19%.

Turning to `CC[N+](=O)[O-]`, the “activity change, negative = inhibition” value is 16.4%.

With `CC(=O)OC1=CC2=CC[C@H]3[C@H]4CCC(=O)[C@@]4(C)CC(=O)[C@]3(S)[C@]2(C)CC1`, the activity change, negative = inhibition is -3.16% [at 11.4 µM].

Consider `CS(=N)(=O)CC[C@H](N)P(=O)(O)O` (stereo not given in full), for which the activity change, negative = inhibition was -2.65% [at 11.4 µM].

Take `O=C(O)CN1CCN(CC(=O)O)CC(=O)[O][Hg][O]C(=O)C1`: the activity change, negative = inhibition is -1.36% [at 11.4 µM].

`CCC1=C(C[C@H]2NCCc3cc(OC)c(OC)cc32)C[C@H]2c3ccccc3CCN2C1`: the activity change, negative = inhibition is 5.5% [at 11.4 µM].

For `O=C(O)[C@H]1C2c3ccccc3C(c3ccccc32)[C@@H]1C(=O)NCC1CC1`, the activity change, negative = inhibition was 2.32% [at 11.4 µM].

For the molecule `CCN=C=NCCCN(C)C`, the activity change, negative = inhibition is -0.714% [at 11.4 µM].

Regarding `c1ccc2c(c1)CCNC2`, the “activity change, negative = inhibition” value is 24.1%.

In the case of `Cn1c(=O)c2[nH]cnc2n(C)c1=O.[CH2-][C@H](Cc1cccc2cc(C(=O)O)c(=O)oc12)OC.[Hg].[OH-]`, the activity change, negative = inhibition was -0.539% [at 11.4 µM].

Turning to `O=C(O)CSCC(=O)O`, the activity change, negative = inhibition is 8.86% [at 11.4 µM].
